From PubChem BioAssay
Cycloheximide cs = affects cycloheximide protein synthesis inhibition readout, counter-screen. max response, %. cell reporter, cycloheximide protein synthesis inhibition counterscreen. hit rate 12% among 300,000; in the data active = max response mostly above about 13%, no sharp cut-off; inactive = mostly below about 14%; note: read at 38.3 µM for the half of the compounds with a filed dose; 0% is about no effect
FMDV inh = foot and mouth disease virus antiviral activity | FMDV antiviral cell-based qHTS | Potency, µM (top dose mostly 57.9 µM), without a hit: at the highest dose activity change, negative = inhibition, most hits filed as inhibitors | hit rate 1.2% among 410,000; calls by dose curve; tested in HEK293T cells; note: read-out not given here; potency is the fitted concentration of half-maximal effect; % is set by controls: 0 for no effect and ±100 for the full control effect; nearly all actives have a fitted effect of over 45% in size
Shiga inhibitor = inhibitors of Shiga toxin in Vero cells; hit rate 9.2% among 290,000; inhibition, % at 38.7 µM; AID 2315; Vero cells, Shiga toxin protein synthesis inhibition reporter; in the data active = inhibition mostly above about 28%, no sharp cut-off; inactive = mostly below about 43%; note: 0% is about no effect
Marburg entry inh = inhibitors of Marburg virus binding or cell entry; hit rate 1.8% among 300,000; Marburg virus pseudotyped entry inhibition, cell reporter; Potency, µM (highest dose often 37.8 µM), for inactives: at the top dose activity change, negative = inhibition, hits mostly inhibitors; AID 540276; calls by dose curve; tested in HEK293 cells; note: potency is the fitted concentration of half-maximal effect; % is set by controls: 0 for no effect and ±100 for the full control effect
Lassa entry inh = Lassa virus entry inhibition | Lassa virus pseudotype entry inhibition, cell reporter | Potency, µM (series often up to 37.9 µM), for inactives: top-dose activity change, negative = inhibition, most hits filed as inhibitors | hit rate 1.2% among 300,000; calls by dose curve; tested in HEK293 cells; note: potency is the fitted concentration of half-maximal effect; % is set by controls: 0 for no effect and ±100 for the full control effect; nearly all actives have a fitted effect of over 50% in size
HCV inhibitor = HCV inhibition; Huh7.5.1 HCVcc-Cre infection, luciferase reporter, 44 h; Potency, µM (titrated, usually from 41.8 µM), inactives show at the highest dose activity change, negative = inhibition, most hits filed as inhibitors; hit rate 3.4% among 340,000; AID 651820; active = well fitted inhibition curve with a large enough effect; inconclusive = small, poorly fitted or top-dose-only effect, or another doubt; inactive = no such curve, though single readings can be large or run the other way; note: potency is the fitted concentration of half-maximal effect; % is set by controls: 0 for no effect and ±100 for the full control effect
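Cells seeded at 1,000/well and cultured 4 h, then compounds added followed by HCVcc-Cre virus (~0.5 moi). After 44 h further culture, luciferase substrate was added, plates held 15 min at room temperature, and luminescence read for 15 sec.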
* = called active by the depositor; ? = inconclusive; . = not tested or not shown; [ ] = dose if it differs, or a comment. Sampled rows, rich in hits. Any-hit rate of the full collection: about 13%.

SMILES | Cycloheximide cs | FMDV inh | Shiga inhibitor | Marburg entry inh | Lassa entry inh | HCV inhibitor
Cc1c(C(=O)Nc2ccc3c(c2)OCCO3)oc2ccc(Br)cc12 | . | 9.5% | . | 27.0% | ? | -11.0%
CCCCC1(Cc2ccc(OC)c([N+](=O)[O-])c2)C(=O)N(c2ccccc2)N(c2ccccc2)C1=O | -1.0 | ? | -10.5 | 14.1µM* | ? | ?
O=[N+]([O-])c1cccc(-c2nc3ccccc3s/c2=N/O)c1 | 18.6 | 5.7% | 37.4 | 0.3%[46.1 µM] | 0.0%[46.1 µM] | ?
CC(=O)c1sc(NC(=O)CCOc2ccccc2)nc1C | 33.9* | 37.7% | 77.0* | . | . | -5.3%
COc1cccc(-c2ccc3nccn3c2)c1 | . | 37.3% | . | . | . | .
COc1cc(/C=C2\N=C(C)OC2=O)cc(OC)c1OC | -0.8 | -20.0% | -12.5 | . | . | 12.8%
COc1ccc(C(=O)N/N=C(\C)CC(=O)Nc2ccccn2)cc1OC | -5.7 | -1.1% | 1.4 | ? | -1.0% | -0.3%
CC(=O)OCC(=O)c1ccc2ccn(C(C)=O)c2c1 | 25.1* | 6.8% | 31.8 | 2.4% | 10.1% | -9.7%
Cc1c(C(=O)O)oc2c1C(O)CC(C)(C)C2 (stereo unspecified) | -1.5 | 14.1% | 3.6 | -2.9% | 15.7% | 16.2%
CNC(=O)Oc1ccc2ncccc2c1 | -7.0 | -14.6% | -17.9 | 9.9% | 8.7% | 3.9%
COc1cc(OC)c(N(C)S(=O)(=O)c2cccc(C(=O)OCC(=O)NCc3ccco3)c2)cc1Cl | 21.4* | ? | -11.7 | -13.5%[46.1 µM] | -29.5% | 8.8%
CCCc1nc(-c2ccc(-c3ccc(F)cc3)cc2)no1 | 17.9* | 26.8% | 28.7 | 3.7% | -1.0% | -27.1%
CCOC(=O)C1CCN(C(=O)COC(=O)c2ccc(Br)o2)CC1 | 8.5 | -11.2% | -10.6 | 3.9%[46.1 µM] | -1.0% | -2.8%
CCCNC(=O)c1oc2ccc3c(c2c1C)C(=O)CC(C)(C)O3 | 44.0* | 1.9% | 49.9* | ? | -19.9% | 10µM*
COc1cc(/C=C2\C(=O)ON=C2c2ccccc2)cc(OC)c1OC | -1.2 | 25.1µM* | 47.6 | -14.3% | -1.9% | -11.8%
CCn1cc(Br)c(C(=O)Nc2nccs2)n1 | 26.8* | 18.5% | 72.8* | 15.2% | 14.8% | ?
C#CCN1C(=O)S/C(=C/c2cc(C)n(CC)c2C)C1=O | 73.7* | 7.8% | 102.6* | ? | ? | -26.3%
Cc1nc2ccc(NS(=O)(=O)c3ccccc3Cl)cc2s1 | . | 21.0% | . | . | . | ?
N#C/C(=C/c1ccc(O)c([N+](=O)[O-])c1)C(=O)Nc1ccccc1 | 26.5* | ? | 50.6* | 2.51µM* | -6.8%[46.1 µM] | 11.2%
O=C(Cc1ccccc1)NCCSC1CCCCC1 | 31.1* | 19.4% | 58.0* | . | . | 17.0%
Cc1ccc(NC(=O)Cn2c(O)c(N=NS(=O)(=O)c3ccc(C)cc3)c3ccccc32)cc1 | -2.5 | -1.9% | -8.7 | ? | ? | 4.9%
COc1ccccc1NC(=O)C1=C(C)NC(=O)NC1c1ccccc1[N+](=O)[O-] (stereo unspecified) | 30.2* | 18.1% | 45.4* | 4.5%[46.1 µM] | 7.6% | -5.6%
CCc1ccccc1N(CC)C(=O)CCc1nc(-c2ccc(C)cc2)no1 | 5.3 | -9.1% | 14.9 | ? | 10µM* | ?
Cc1ccc(N=C2NC(=O)/C(=C/c3cn(C)c4ccccc34)S2)cc1C | -1.9 | 0.0% | -3.8 | ? | 0.103µM* | 12.6µM*
CCc1ccc(/C=C\C(=O)N2CCc3ccccc3C2)cc1 | 13.1* | 22.2% | 42.5* | 17.7% | 6.7% | -9.8%
SMILES | Cycloheximide cs | FMDV inh | Shiga inhibitor | Marburg entry inh | Lassa entry inh | HCV inhibitor
CC(C)(C)OC(=O)N(Cc1ccccc1)Cc1cccc(OCc2cccc(NC(=O)c3ccccc3)c2)c1 | . | ? | . | . | . | 7.94µM*
CCS(=O)(=O)N1CCCC(C(=O)NC2CCCCC2)C1 (stereo unspecified) | -2.8 | 4.1% | -17.5 | 2.3% | 14.4% | 20.8%
COCCNC(=S)N/N=C/c1ccc(OCc2ccc(C(=O)OC)cc2)c(OC)c1 | -1.3 | -20.7% | 3.5 | 5.5% | -10.4% | -0.7%
CC(C)(C)c1cc(C(C)(C)C)cc(S(=O)(=O)CCc2ccccn2)c1 | -2.5 | 29.5% | -8.5 | ? | 0.6% | -3.6%
Cc1cc(C(=O)N/N=C/c2sccc2C)no1 | 26.5* | 103.5% | 42.6* | ? | 9.9% | 2.8%
O=C(Nc1cc(Cl)ccc1-n1cncn1)c1ccc([N+](=O)[O-])s1 | 18.8* | -16.4% | -22.7 | -14.3% | ? | 7.94µM*
Cc1cccc(Cc2cnc(NC(=O)c3ccc(C)o3)s2)c1 | 34.7* | 25.3% | 71.0* | ? | 11.0% | ?
Cc1cccc(NC(=O)c2ccc(N3CCOCC3)c([N+](=O)[O-])c2)n1 | 38.2* | 1.4% | 72.3* | -20.2% | 0.9% | ?
O=c1c2cc(F)ccc2sn1-c1ccc(F)cc1 | . | -8.5% | . | . | . | ?
